Laboratory results published in PubChem BioAssay (NCI).
The panel holds about 83,000 compounds, 20% with a hit somewhere; the sample as a whole holds those more often.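 Growth was measured after 48 h exposure to one concentration of compound in 96-well plates. Values under 10 count as active.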 A number with no mark means an inactive call. Calls of active or inactive are those of the source.

Tested on: HOP-92 NSCLC
Assay: NCI-60 one-dose screen, 48 h (100 = growth as untreated, 0 = no growth, -100 = all killed)
Conditions: 10 µM unless noted

Compound | growth
CCN1CCN(C(=S)SCC(=O)Nc2nc3ccc(OC)cc3s2)CC1 | 83.8%
COc1ccc(-c2nc3sc(C)nn3c2-c2nc3cc(C)c(C)cc3[nH]2)cc1 | 87.9%
CCCCC1COc2cccc3c(SCC(=O)N(C)c4cccc5ccccc45)cc[n+]1c23 (configuration not stated) | 105%
O=C1NC(=O)C(CSc2ccccc2)(c2ccccc2)N1 (configuration not stated) | 90.8%
O=C1c2ccccc2-c2nnc(-c3ccc(Br)cc3)cc21 | 78.6%
O=c1c2cc(F)ccc2oc2c(NCCNCCO)nc3ccccc3c12 | 38.4%
CCCCCn1c(=N)n(CC(O)COc2cccc(C)c2)c2ccccc21 (configuration not stated) | -10.9% (active)
Cc1ccccc1-n1nnc(C(=O)Nc2ccc(-c3ccccc3)cn2)c1C | 74.3% [50 µM]
O=C(N/N=C/c1ccc(OC(F)F)c(OC2CCCC2)c1)c1cnn2c1NC(c1ccccc1)C2 (configuration not stated) | 80.6%
O=C(NCc1ccc(F)cc1)C1CN(c2ccc(Cl)cc2)N(c2ccc(Cl)cc2)C1=O (configuration not stated) | 91.1%
O=C1CCC(N2Cc3c(C#CCCCNC(=O)c4cc5c(o4)C(=O)c4ccccc4C5=O)cccc3C2=O)C(=O)N1 (configuration not stated) | 52.3%
Nc1cccc2c(=S)c3ccccc3[nH]c12 | 98.4%
Cc1ccc(NS(=O)(=O)c2ccc(-c3cnc(C4CC4)o3)cc2)cc1 | 57%
N#Cc1c(-c2cccc(F)c2)cc(-c2ccc(Br)s2)[nH]c1=O | 42.6%
O=C1c2ccccc2-c2cn(Cc3ccccc3)c3cccc(c23)C1c1cccnc1 (configuration not stated) | 76.8%
COc1cc2cc(Oc3ccc(NC(=O)Nc4cccc(C(F)(F)F)c4)cc3)c(C)nc2cc1OCCN1CCCCC1 | 23.4%
CCC(=O)Nc1nnc(Cc2ccc(OC)c(OC)c2)s1 | 32.6%
O=c1[nH]c(=S)c2c(n1CCCO)CCC2 | 109%
CC(C)(C)[Si](C)(C)OC1[C@@H](COC(=O)NC(=O)CCl)O[C@@H](n2cnc3c(N)ncnc32)[C@H]1O[Si](C)(C)C(C)(C)C (some centres not stated) | 12.7%
Cc1ccccc1-n1nnc(C(=O)Nc2nc(-c3ccccc3)c(-c3ccccc3)s2)c1C | 62.3% [50 µM]
Oc1ccc2ccccc2c1C1NN=C(c2ccccc2)S1 (configuration not stated) | 42.8%
CCCCCCCC/C=C\CCCCCCCCOc1cccc(CC(=O)NCC[N+]2(C)CCOCC2)c1 | 86.4%
CCC(C)Oc1cc(/C=N/NC(=O)c2cnn3c2NC(c2ccccc2)C3)ccc1OC (configuration not stated) | 71.8%
COc1ccc(OC2=CC(=O)c3ccc(C)nc3C2=O)cc1 | 122%
COc1ccc(/C=C2\SC(=O)N(CN3CCN(c4cc5c(cc4F)c(=O)c(C(=O)O)cn5C4CC4)CC3)C2=O)cc1 | 101%

Tested on: NCI-H522 lung
Assay: as above
Conditions: 10 µM

Compound | growth
COc1ccc(NS(=O)(=O)c2ccc(-c3cnc(C4CC4)o3)cc2)cc1 | 51%
O=C(NCc1ccc(F)cc1)C1CN(c2ccc(Cl)cc2)N(c2ccc(Cl)cc2)C1=O (configuration not stated) | 52.5%
Cc1ccc(NS(=O)(=O)c2ccc(-c3cnc(C4CC4)o3)cc2)cc1 | 9.2% (active)
N#Cc1c(-c2cccc(F)c2)cc(-c2ccc(Br)s2)[nH]c1=O | 35.7%
O=C1c2ccccc2-c2cn(Cc3ccccc3)c3cccc(c23)C1c1cccnc1 (configuration not stated) | -12.4% (active)
O=c1[nH]c(=S)c2c(n1CCCO)CCC2 | 88.4%
CCC(C)Oc1cc(/C=N/NC(=O)c2cnn3c2NC(c2ccccc2)C3)ccc1OC (configuration not stated) | 10.7%
COc1ccc(OC2=CC(=O)c3ccc(C)nc3C2=O)cc1 | 55.2%
COc1ccc(/C=C2\SC(=O)N(CN3CCN(c4cc5c(cc4F)c(=O)c(C(=O)O)cn5C4CC4)CC3)C2=O)cc1 | 94.2%

Tested on: A549/ATCC NSCLC
Assay: as above
Conditions: 10 µM unless noted

Compound | growth
O=c1[nH]c(=O)n(Cc2ccc(F)cc2)cc1F | 96% [50 µM]
CC(=O)Nc1ccccc1-c1n[nH]c(=O)[nH]c1=O | 116%
CCOC(=O)c1[nH]c2cc(Cl)ccc2c1[C@@H](C(=O)NC(C)(C)C)N(CC)C(=O)CCCCC#Cc1cccc2c1CN(C1CCC(=O)NC1=O)C2=O (some centres not stated) | 20.7%
NS(=O)(=O)c1ccc(C(=O)N/N=C(\CS(=O)(=O)c2ccccc2)c2cc3cc(Br)ccc3o2)cc1 | 87%
O=C1Nc2ccc(Cl)cc2/C1=N/N=C(c1ccccc1)c1ccccc1 | 91.9%
Cc1c(C(=O)Nc2nc(-c3ccccc3)cs2)nnn1-c1cccc2ccccc12 | 43.9% [50 µM]
COc1ccc(NS(=O)(=O)c2ccc(-c3cnc(C4CC4)o3)cc2)cc1 | 54.7%
O=c1[nH]c(-c2ccncc2)nc2sc3c(c12)CCCCCC3 | 43.7%
CC(C)OC1=C(Cl)C(=O)c2ccccc2C1=O | 102%
O=c1nc(NO)[nH]c(=O)n1Cc1ccccc1 | 111%
COc1c(O)c2c3c(c1OC)-c1ccccc1CC3N(S(=O)(=O)c1ccc(C)cc1)CC2 (configuration not stated) | 44.1%
Fc1c[c-]c(-c2ccccn2)c(F)c1.Fc1c[c-]c(-c2ccccn2)c(F)c1.[Cl][Pt+].[Cl][Pt+].c1ccc([PH+](C[PH+](c2ccccc2)c2ccccc2)c2ccccc2)cc1 | 20.6%
O=C(c1ccc2ncc(-c3nc(NC4CC4)ncc3F)n2c1)N1CCOCC1 | 13.9%
CCN1CCN(C(=S)SCC(=O)Nc2nc3ccc(OC)cc3s2)CC1 | 99.5%
COc1ccc(-c2nc3sc(C)nn3c2-c2nc3cc(C)c(C)cc3[nH]2)cc1 | 96.3%
CCCCC1COc2cccc3c(SCC(=O)N(C)c4cccc5ccccc45)cc[n+]1c23 (configuration not stated) | 103%
O=C1NC(=O)C(CSc2ccccc2)(c2ccccc2)N1 (configuration not stated) | 92.4%
O=C1c2ccccc2-c2nnc(-c3ccc(Br)cc3)cc21 | 1.3% (active)
O=c1c2cc(F)ccc2oc2c(NCCNCCO)nc3ccccc3c12 | 45.1%

Compound | growth
CCCCCn1c(=N)n(CC(O)COc2cccc(C)c2)c2ccccc21 (configuration not stated) | 7.6% (active)
Cc1ccccc1-n1nnc(C(=O)Nc2ccc(-c3ccccc3)cn2)c1C | 29.8% [50 µM]
O=C(N/N=C/c1ccc(OC(F)F)c(OC2CCCC2)c1)c1cnn2c1NC(c1ccccc1)C2 (configuration not stated) | 73.8%
O=C(NCc1ccc(F)cc1)C1CN(c2ccc(Cl)cc2)N(c2ccc(Cl)cc2)C1=O (configuration not stated) | 48.8%
O=C1CCC(N2Cc3c(C#CCCCNC(=O)c4cc5c(o4)C(=O)c4ccccc4C5=O)cccc3C2=O)C(=O)N1 (configuration not stated) | 30%
Nc1cccc2c(=S)c3ccccc3[nH]c12 | 108%
Cc1ccc(NS(=O)(=O)c2ccc(-c3cnc(C4CC4)o3)cc2)cc1 | 40.2%
N#Cc1c(-c2cccc(F)c2)cc(-c2ccc(Br)s2)[nH]c1=O | 59.4%
O=C1c2ccccc2-c2cn(Cc3ccccc3)c3cccc(c23)C1c1cccnc1 (configuration not stated) | 42.2%
COc1cc2cc(Oc3ccc(NC(=O)Nc4cccc(C(F)(F)F)c4)cc3)c(C)nc2cc1OCCN1CCCCC1 | -56.2% (active)
CCC(=O)Nc1nnc(Cc2ccc(OC)c(OC)c2)s1 | -55% (active)
O=c1[nH]c(=S)c2c(n1CCCO)CCC2 | 100%
CC(C)(C)[Si](C)(C)OC1[C@@H](COC(=O)NC(=O)CCl)O[C@@H](n2cnc3c(N)ncnc32)[C@H]1O[Si](C)(C)C(C)(C)C (some centres not stated) | 62.6%
Cc1ccccc1-n1nnc(C(=O)Nc2nc(-c3ccccc3)c(-c3ccccc3)s2)c1C | 65.4% [50 µM]
Oc1ccc2ccccc2c1C1NN=C(c2ccccc2)S1 (configuration not stated) | 18%
CCCCCCCC/C=C\CCCCCCCCOc1cccc(CC(=O)NCC[N+]2(C)CCOCC2)c1 | 90.6%
CCC(C)Oc1cc(/C=N/NC(=O)c2cnn3c2NC(c2ccccc2)C3)ccc1OC (configuration not stated) | 43.6%
COc1ccc(OC2=CC(=O)c3ccc(C)nc3C2=O)cc1 | 96.4%
COc1ccc(/C=C2\SC(=O)N(CN3CCN(c4cc5c(cc4F)c(=O)c(C(=O)O)cn5C4CC4)CC3)C2=O)cc1 | 99.4%
